How the values were obtained:
Test in all cases: DAPPL (digital affinity profiling via proximity ligation, sequencing); 10 mM Tris-HCl pH 7.5, 50 mM NaCl, 1 mM DTT, 4% glycerol, room temperature, 30 min; GST-TFs on glutathione beads, 16-mer random dsDNA library, 0.1% formaldehyde crosslink after washing; high values mean tight binding
FLI1 = target: T1, FLI1 (Homo sapiens, UniProt Q01543 1-452); details: protein: recombinant; tags: N-terminal GST; dsDNA, one strand shown
T1 sequence: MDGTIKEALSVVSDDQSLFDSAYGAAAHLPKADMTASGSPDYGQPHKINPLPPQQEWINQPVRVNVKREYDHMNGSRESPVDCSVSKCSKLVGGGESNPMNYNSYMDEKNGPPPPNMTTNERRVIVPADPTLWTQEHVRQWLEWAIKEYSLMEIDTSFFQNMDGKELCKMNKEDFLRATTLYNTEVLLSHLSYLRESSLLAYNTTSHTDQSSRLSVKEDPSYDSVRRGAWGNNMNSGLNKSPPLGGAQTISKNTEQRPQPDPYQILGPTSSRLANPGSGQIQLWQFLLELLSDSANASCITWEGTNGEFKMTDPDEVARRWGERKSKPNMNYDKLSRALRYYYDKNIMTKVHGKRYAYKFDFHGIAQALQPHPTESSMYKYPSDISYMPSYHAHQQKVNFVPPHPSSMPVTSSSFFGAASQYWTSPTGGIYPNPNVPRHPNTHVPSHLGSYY
Summary of the method: (§1)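 Sequencing on an Illumina NextSeq500 followed washing, crosslinking with 0.1% formaldehyde, proximity ligation (BsaI/T4 ligase, 1 h, 37 °C) and PCR amplification of pools that had been incubated for 30 min at room temperature with 200 nmole of a random double-stranded 16-mer DNA library in Tris/NaCl/DTT/glycerol buffer. Each pool held DNA-barcoded human transcription factors, expressed in yeast as GST fusions and captured on glutathione beads, plus a tag-only sample. Binding signal is a hexamer's read frequency for a factor divided by its frequency in the tag-only sample.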

ELK1 = target: T2, ELK1 (Homo sapiens, UniProt P19419 1-428); details: protein: recombinant; tags: N-terminal GST; dsDNA, one strand shown
T2 sequence: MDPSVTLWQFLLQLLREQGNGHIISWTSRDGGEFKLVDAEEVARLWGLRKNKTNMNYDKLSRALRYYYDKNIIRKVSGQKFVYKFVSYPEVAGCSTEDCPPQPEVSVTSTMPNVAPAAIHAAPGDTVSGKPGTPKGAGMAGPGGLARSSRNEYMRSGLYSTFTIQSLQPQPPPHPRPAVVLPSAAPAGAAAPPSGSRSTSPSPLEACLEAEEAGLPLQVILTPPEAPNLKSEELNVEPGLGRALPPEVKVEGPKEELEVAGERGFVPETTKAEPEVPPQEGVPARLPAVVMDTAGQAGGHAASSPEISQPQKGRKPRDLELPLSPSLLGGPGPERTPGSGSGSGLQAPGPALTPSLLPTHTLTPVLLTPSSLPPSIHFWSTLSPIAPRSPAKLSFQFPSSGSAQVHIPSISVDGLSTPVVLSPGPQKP
Summary of the method: as §1

GABPA = target: T3, GABPA (Homo sapiens, UniProt Q06546 1-454); details: protein: recombinant; tags: N-terminal GST; dsDNA, one strand shown
T3 sequence: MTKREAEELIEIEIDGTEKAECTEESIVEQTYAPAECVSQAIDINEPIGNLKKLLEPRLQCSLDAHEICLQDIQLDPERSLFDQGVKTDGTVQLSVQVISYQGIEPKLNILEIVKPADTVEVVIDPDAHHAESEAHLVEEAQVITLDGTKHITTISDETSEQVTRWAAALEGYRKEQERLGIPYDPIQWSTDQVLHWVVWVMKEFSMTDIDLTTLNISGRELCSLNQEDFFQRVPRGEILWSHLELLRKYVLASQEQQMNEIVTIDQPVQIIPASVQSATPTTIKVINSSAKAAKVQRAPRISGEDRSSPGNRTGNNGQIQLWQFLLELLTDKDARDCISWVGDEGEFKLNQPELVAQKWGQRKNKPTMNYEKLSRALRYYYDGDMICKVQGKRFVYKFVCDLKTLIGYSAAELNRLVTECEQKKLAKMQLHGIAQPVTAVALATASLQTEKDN
Summary of the method: as §1

ERG = target: T4, ERG (Homo sapiens, UniProt P11308 1-479); details: protein: recombinant; tags: N-terminal GST; dsDNA, one strand shown
T4 sequence: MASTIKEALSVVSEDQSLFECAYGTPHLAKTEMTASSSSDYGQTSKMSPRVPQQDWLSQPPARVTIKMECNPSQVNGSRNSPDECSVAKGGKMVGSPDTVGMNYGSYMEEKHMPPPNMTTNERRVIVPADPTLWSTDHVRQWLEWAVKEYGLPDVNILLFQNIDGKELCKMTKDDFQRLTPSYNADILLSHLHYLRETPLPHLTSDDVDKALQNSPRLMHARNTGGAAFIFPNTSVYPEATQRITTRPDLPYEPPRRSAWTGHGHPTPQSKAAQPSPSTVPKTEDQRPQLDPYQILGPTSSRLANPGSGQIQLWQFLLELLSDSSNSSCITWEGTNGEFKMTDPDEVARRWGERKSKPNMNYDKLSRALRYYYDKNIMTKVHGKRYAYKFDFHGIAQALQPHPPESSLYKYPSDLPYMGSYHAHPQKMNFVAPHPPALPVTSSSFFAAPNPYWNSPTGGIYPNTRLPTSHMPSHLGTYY
Summary of the method: as §1

ELF1 = ELF1 (Homo sapiens, UniProt P32519 1-619); details: protein: recombinant; tags: N-terminal GST; dsDNA, one strand shown
Summary of the method: as §1

EHF = target: T5, EHF (Homo sapiens, UniProt Q9NZC4 1-300); details: protein: recombinant; tags: N-terminal GST; dsDNA, one strand shown
T5 sequence: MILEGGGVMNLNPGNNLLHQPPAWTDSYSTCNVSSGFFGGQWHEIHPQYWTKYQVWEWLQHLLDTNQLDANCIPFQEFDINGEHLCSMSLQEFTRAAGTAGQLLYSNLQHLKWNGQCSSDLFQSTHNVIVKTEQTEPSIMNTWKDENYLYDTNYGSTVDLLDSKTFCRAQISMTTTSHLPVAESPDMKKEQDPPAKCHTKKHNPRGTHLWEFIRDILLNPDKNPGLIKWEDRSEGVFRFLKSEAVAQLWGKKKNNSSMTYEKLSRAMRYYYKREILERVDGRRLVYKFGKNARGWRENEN
Summary of the method: as §1

SPI1 = SPI1 (Homo sapiens, UniProt P17947 1-270); details: protein: recombinant; tags: N-terminal GST; dsDNA, one strand shown
Summary of the method: as §1

SPIB = SPIB (Homo sapiens, UniProt Q01892 1-262); details: protein: recombinant; tags: N-terminal GST; dsDNA, one strand shown
Summary of the method: as §1

ELK3 = target: T6, ELK3 (Homo sapiens, UniProt P41970 1-407); details: protein: recombinant; tags: N-terminal GST; dsDNA, one strand shown
T6 sequence: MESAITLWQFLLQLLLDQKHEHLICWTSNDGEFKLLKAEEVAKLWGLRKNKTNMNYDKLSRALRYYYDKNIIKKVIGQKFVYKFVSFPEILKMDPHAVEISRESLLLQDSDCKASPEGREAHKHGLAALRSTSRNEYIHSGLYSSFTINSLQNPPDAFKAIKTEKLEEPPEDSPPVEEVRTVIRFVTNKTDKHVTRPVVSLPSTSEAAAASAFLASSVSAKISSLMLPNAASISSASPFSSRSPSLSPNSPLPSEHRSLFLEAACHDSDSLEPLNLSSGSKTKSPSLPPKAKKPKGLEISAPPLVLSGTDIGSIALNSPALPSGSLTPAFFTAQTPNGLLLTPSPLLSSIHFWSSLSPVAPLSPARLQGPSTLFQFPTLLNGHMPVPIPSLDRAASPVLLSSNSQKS
Summary of the method: as §1

FEV = target: T7, FEV (Homo sapiens, UniProt Q99581 1-238); details: protein: recombinant; tags: N-terminal GST; dsDNA, one strand shown
T7 sequence: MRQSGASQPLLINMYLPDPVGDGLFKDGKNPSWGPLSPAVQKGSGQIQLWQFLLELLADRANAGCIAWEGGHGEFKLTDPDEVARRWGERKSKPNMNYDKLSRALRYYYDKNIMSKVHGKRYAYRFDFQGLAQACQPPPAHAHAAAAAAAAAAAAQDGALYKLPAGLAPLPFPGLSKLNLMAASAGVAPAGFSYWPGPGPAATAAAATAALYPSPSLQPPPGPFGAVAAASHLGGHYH
Summary of the method: as §1

ETV5 = ETV5 (Homo sapiens, UniProt P41161 1-510); details: protein: recombinant; tags: N-terminal GST; dsDNA, one strand shown
Summary of the method: as §1

HSF1 = HSF1 (Homo sapiens, UniProt Q00613 1-529); details: protein: recombinant; tags: N-terminal GST; chain copies: 3; dsDNA, one strand shown
Summary of the method: as §1

SPIC = target: T8, SPIC (Homo sapiens, UniProt Q8N5J4 1-248); details: protein: recombinant; tags: N-terminal GST; dsDNA, one strand shown
T8 sequence: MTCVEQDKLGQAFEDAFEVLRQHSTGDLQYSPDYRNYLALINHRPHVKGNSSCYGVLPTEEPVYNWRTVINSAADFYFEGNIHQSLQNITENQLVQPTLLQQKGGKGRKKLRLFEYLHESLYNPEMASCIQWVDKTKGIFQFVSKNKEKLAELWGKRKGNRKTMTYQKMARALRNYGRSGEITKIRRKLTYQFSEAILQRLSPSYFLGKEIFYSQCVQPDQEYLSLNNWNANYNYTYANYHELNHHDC
Summary of the method: as §1

ELF4 = ELF4 (Homo sapiens, UniProt Q99607 1-663); details: protein: recombinant; tags: N-terminal GST; dsDNA, one strand shown
Summary of the method: as §1

ELK4 = target: T9, ELK4 (Homo sapiens, UniProt P28324-2 1-405); details: protein: recombinant; tags: N-terminal GST; dsDNA, one strand shown
T9 sequence: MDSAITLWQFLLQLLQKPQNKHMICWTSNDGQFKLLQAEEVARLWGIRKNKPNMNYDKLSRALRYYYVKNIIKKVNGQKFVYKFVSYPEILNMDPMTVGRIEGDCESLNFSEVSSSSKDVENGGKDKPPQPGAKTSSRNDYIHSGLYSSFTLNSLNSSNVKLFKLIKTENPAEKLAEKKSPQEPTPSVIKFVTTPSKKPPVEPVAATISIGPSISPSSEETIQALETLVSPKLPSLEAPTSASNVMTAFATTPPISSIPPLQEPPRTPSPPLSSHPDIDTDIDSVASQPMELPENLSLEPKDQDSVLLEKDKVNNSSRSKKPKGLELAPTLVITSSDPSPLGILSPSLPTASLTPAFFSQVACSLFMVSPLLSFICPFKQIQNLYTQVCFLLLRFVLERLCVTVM
Summary of the method: as §1

ETV2 = target: T10, ETV2 (Homo sapiens, UniProt O00321 1-342); details: protein: recombinant; tags: N-terminal GST; dsDNA, one strand shown
T10 sequence: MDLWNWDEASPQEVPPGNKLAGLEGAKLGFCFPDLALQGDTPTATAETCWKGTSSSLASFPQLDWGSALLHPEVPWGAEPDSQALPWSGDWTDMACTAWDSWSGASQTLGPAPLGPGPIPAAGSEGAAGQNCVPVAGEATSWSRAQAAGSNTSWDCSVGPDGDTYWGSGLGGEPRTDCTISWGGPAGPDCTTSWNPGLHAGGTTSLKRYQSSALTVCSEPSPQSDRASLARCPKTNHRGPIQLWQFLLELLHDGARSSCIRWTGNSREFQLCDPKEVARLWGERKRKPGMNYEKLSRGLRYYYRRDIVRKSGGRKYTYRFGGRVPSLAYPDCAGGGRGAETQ
Summary of the method: as §1

ELF3 = target: T11, ELF3 (Homo sapiens, UniProt P78545 1-371); details: protein: recombinant; tags: N-terminal GST; dsDNA, one strand shown
T11 sequence: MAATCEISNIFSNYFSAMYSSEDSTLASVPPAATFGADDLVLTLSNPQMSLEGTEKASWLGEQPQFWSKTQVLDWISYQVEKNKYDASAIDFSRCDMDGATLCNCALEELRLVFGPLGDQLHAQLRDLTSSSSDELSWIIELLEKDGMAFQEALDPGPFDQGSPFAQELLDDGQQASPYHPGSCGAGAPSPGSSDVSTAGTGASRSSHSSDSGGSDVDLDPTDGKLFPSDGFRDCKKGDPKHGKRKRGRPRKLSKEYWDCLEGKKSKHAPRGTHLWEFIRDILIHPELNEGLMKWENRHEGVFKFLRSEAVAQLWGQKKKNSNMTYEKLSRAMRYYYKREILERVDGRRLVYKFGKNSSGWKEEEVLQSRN
Summary of the method: as §1

CRX = CRX (Homo sapiens, UniProt O43186 1-299); details: protein: recombinant; tags: N-terminal GST; dsDNA, one strand shown
Summary of the method: as §1

ETV1 = ETV1 (Homo sapiens, UniProt P50549 1-477); details: protein: recombinant; tags: N-terminal GST; dsDNA, one strand shown
Summary of the method: as §1

Chain of CRX (O43186 whole entry): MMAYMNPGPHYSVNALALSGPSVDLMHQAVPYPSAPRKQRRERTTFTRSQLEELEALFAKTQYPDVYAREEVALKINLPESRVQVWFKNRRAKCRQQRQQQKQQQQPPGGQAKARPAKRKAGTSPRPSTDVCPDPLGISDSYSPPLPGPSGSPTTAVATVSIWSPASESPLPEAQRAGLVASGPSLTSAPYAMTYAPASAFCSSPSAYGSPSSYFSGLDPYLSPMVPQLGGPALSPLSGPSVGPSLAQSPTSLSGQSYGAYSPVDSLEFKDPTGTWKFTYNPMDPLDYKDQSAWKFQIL
Chain of HSF1 (Q00613 whole entry): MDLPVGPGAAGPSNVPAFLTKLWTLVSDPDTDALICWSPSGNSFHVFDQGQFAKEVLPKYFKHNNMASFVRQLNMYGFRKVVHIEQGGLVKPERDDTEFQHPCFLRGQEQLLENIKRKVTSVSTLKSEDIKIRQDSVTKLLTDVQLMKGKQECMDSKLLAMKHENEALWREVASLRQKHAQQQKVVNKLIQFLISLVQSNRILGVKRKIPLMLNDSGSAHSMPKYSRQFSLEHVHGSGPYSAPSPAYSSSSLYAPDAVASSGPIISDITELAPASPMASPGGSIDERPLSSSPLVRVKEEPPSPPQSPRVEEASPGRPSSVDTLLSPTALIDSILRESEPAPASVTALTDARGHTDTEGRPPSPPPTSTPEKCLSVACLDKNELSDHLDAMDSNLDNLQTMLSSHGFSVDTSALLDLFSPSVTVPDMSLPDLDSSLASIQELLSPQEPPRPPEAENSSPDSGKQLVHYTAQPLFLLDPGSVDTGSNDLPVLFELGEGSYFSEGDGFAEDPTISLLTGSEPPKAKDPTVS
Chain of SPIB (Q01892 whole entry): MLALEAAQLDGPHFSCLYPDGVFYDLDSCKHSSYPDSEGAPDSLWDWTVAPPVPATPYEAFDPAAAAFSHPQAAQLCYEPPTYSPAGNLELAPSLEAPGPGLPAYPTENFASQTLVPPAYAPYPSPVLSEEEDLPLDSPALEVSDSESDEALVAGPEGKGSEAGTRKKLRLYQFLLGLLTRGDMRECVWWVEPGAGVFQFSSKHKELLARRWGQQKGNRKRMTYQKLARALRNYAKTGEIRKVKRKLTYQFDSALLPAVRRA
Chain of ELF4 (Q99607 whole entry): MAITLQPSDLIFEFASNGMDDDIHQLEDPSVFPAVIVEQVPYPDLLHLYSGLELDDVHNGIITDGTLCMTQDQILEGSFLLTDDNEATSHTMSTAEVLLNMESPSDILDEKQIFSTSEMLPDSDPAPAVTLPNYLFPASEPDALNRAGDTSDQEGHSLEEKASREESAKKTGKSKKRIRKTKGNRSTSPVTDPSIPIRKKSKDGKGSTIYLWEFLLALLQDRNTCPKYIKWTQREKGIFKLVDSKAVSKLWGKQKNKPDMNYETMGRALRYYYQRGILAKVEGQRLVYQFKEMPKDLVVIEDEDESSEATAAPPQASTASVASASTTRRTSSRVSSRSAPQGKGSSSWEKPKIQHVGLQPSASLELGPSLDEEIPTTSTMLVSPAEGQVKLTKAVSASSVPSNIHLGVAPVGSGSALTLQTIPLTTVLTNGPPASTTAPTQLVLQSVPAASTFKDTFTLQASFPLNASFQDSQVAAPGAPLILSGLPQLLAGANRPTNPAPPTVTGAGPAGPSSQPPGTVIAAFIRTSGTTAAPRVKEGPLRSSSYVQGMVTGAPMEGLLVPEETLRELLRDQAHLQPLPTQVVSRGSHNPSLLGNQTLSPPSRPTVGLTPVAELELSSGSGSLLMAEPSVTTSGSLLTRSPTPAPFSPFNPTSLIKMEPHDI
Chain of ELF1 (P32519 whole entry): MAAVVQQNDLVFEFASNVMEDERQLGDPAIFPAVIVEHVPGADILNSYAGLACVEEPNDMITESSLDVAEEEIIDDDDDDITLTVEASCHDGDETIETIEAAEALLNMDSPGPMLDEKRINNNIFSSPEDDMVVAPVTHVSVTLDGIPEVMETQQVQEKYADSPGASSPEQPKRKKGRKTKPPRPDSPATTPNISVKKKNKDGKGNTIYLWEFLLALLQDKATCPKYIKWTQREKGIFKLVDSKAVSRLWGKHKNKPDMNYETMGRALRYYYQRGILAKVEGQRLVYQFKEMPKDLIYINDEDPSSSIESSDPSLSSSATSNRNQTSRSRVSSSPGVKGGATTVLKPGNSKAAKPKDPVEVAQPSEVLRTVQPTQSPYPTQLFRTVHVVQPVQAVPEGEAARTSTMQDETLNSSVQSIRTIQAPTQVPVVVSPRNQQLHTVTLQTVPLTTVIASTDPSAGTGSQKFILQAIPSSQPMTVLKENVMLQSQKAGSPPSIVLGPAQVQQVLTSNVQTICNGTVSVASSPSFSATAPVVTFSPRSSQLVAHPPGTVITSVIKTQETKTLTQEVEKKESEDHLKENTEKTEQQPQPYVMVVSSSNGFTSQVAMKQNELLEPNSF
Chain of ETV1 (P50549 whole entry): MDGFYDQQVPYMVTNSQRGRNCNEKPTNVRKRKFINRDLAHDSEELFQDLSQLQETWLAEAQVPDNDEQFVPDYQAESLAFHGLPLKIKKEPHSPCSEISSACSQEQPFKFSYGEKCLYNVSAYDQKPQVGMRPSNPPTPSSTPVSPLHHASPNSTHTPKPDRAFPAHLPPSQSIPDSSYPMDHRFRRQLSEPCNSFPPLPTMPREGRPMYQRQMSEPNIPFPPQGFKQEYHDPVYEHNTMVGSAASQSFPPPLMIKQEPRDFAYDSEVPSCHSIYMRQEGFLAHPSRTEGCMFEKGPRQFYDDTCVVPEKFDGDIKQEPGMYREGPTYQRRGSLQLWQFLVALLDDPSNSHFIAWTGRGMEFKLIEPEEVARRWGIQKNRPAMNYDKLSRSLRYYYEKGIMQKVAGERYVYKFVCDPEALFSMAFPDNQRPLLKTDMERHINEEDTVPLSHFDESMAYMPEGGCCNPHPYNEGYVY
Chain of ETV5 (P41161 whole entry): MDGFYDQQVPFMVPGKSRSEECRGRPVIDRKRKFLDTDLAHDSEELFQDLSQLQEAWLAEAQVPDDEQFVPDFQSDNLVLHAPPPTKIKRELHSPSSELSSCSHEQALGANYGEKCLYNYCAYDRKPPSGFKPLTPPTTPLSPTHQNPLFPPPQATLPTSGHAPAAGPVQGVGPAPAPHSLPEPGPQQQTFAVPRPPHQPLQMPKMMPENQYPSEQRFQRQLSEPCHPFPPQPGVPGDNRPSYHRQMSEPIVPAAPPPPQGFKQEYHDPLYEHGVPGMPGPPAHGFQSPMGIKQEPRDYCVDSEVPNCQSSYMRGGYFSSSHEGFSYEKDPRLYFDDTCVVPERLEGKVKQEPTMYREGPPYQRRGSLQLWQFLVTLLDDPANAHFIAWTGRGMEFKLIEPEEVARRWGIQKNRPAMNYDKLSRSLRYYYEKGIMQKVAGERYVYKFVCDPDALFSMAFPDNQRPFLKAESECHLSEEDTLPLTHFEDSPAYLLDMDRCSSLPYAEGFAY

With CTTGGT the binding signal (FLI1) was 1.63 fold enrichment (6-mer frequency, TF over GST control), the binding signal (ELK1) was 1.44 fold enrichment (6-mer frequency, TF over GST control) and the binding signal (GABPA) was 1.55 fold enrichment (6-mer frequency, TF over GST control). The binding signal (ERG) was 1.42 fold enrichment (6-mer frequency, TF over GST control), the binding signal (ELF1) was 1.46 fold enrichment (6-mer frequency, TF over GST control) and the binding signal (EHF) was 1.53 fold enrichment (6-mer frequency, TF over GST control). The binding signal (SPI1) was 1.4 fold enrichment (6-mer frequency, TF over GST control), the binding signal (SPIB) was 1.57 fold enrichment (6-mer frequency, TF over GST control) and the binding signal (ELK3) was 1.66 fold enrichment (6-mer frequency, TF over GST control). The binding signal (FEV) was 1.33 fold enrichment (6-mer frequency, TF over GST control), the binding signal (ETV5) was 1.46 fold enrichment (6-mer frequency, TF over GST control) and the binding signal (HSF1) was 1.18 fold enrichment (6-mer frequency, TF over GST control). For the same sequence, the binding signal (SPIC) was 1.61 fold enrichment (6-mer frequency, TF over GST control), the binding signal (ELF4) was 1.58 fold enrichment (6-mer frequency, TF over GST control) and the binding signal (ELK4) was 1.53 fold enrichment (6-mer frequency, TF over GST control). The binding signal (ETV2) was 1.53 fold enrichment (6-mer frequency, TF over GST control), the binding signal (ELF3) was 1.51 fold enrichment (6-mer frequency, TF over GST control) and the binding signal (CRX) was 1.21 fold enrichment (6-mer frequency, TF over GST control). For the same sequence, the binding signal (ETV1) was 1.53 fold enrichment (6-mer frequency, TF over GST control).
